The text below walks through data of PubChem BioAssay (NCATS).

Several values for one entry are separate records, joined by “and”; a condition that tells them apart may be missing. Identical values can stand only once. Inconclusive results are not listed. Activity calls are given as the source filed them. Calls come from the whole dose curve; as a rule, active = well fitted inhibition curve with a large enough effect; inconclusive = small, poorly fitted or top-dose-only effect; inactive = flat fitted curve, though single readings scatter.
% is set by controls: 0 for no effect and ±100 for the full control effect; potency is the fitted concentration of half-maximal effect.

The experiment relates to astro (control astrocytes). Kind of experiment: Drug repurposing screens with cells derived from glioblastoma tumor samples (AID 1345199). Note: nearly all actives have a fitted effect of over 40% in size. As to conditions: viability, ATP luminescence, 48 h; series mostly up to 45.9 µM; activity, negative = cell killing: at the top concentration. As for the experimental part:
CD133+ cells were isolated from GBM patient biopsies and cultured as neurospheres. Neurospheres from four patients were used to screen the NCATS pharmaceutical collection (NPC) library of approved drugs and bioactive compounds. […] The neurospheres were incubated with drugs for 48 hours in 1536-well format, then assayed with an ATP content cell viability assay. […] These hits were cherry picked to confirm activity in the four original GBM lines screened plus three other slower growing GMB lines (unable to yield enough cells for a full primary screen). Variable activities of the confirmed primary hits in the different GBM patient lines were observed. The patient line 206 responded to the greatest number of compounds and line 923 responded to the least amount of active compounds.
Turning to `OC[C@@H](O)[C@H](O)[C@H](O)[C@@H](O)CO`, the Potency entry is “inactive”. Regarding `O=C1NCC2(CCN(CCc3ccccc3)CC2)O1`, the “activity, negative = cell killing” value is -12.8% (inactive).

For the molecule `CC(=O)CCCCn1c(=O)c2c(ncn2C)n(C)c1=O`, the “activity, negative = cell killing” value is -12.2% [at 21.2 µM] (inactive). On to `CCn1cc(C(=O)O)c(=O)c2ccc(C)nc21`, for which the “activity, negative = cell killing” value is -19% (inactive). On the same count and under the same terms, next, `O=c1[nH]cnc2c1ncn2[C@H]1CC[C@@H](CO)O1`: -8.88% (inactive). On to `O=C(O)Cc1cccc2ccccc12`, for which the Potency result is “inactive”.

With `CC(=O)c1ccc(S(=O)(=O)NC(=O)NC2CCCCC2)cc1`, the “activity, negative = cell killing” value is -6.13% (inactive). Regarding `CN(C)c1cc(NC(=O)CNC(C)(C)C)c(O)c2c1C[C@@H]1C[C@H]3[C@H](N(C)C)C(=O)C(C(N)=O)=C(O)[C@@]3(O)C(=O)C1=C2O`, the “activity, negative = cell killing” value was -14.6% (inactive). Take `NCCS`: the Potency result is “inactive”. Regarding `Cc1nnc(C(C)C)n1C1C[C@H]2CC[C@@H](C1)N2CC[C@H](NC(=O)C1CCC(F)(F)CC1)c1ccccc1` (stereo not given in full), the “activity, negative = cell killing” value was -16% (inactive). The same measure, in the same setting: next, `CCOC(=O)O[C@]1(C(=O)OCCl)CC[C@@H]2[C@H]3CCC4=CC(=O)C=C[C@]4(C)[C@@H]3[C@@H](O)C[C@@]21C`: -19.6% (inactive); `O=C1NC(=O)C(c2ccccc2)(c2ccccc2)N1`: -16% (inactive).

On to `C[N+]1(C)[C@@H]2CC(OC(=O)[C@H](CO)c3ccccc3)C[C@H]1[C@H]1O[C@@H]12` (stereo not given in full), for which the “activity, negative = cell killing” value is -13% (inactive). Take `CC(C)(C)c1ccc(C(O)CCCN2CCC(C(O)(c3ccccc3)c3ccccc3)CC2)cc1` (stereo not given): the Potency was 35.5 µM (active) and 20 µM (active). Take `CC(C(=O)O)c1ccc(-c2ccccc2)c(F)c1` (stereo not given): the “activity, negative = cell killing” value is -10.6% [at 21.2 µM] (inactive). For `CN1[C@@H]2CCC[C@@H]1CC(NC(=O)c1nn(C)c3ccccc13)C2` (stereo not given in full), the “activity, negative = cell killing” value was 0.323% (inactive).

As for `COC(=O)[C@@H]1[C@H]2C[C@H]3c4[nH]c5ccccc5c4CCN3C[C@@H]2CC[C@@H]1O`, the “activity, negative = cell killing” value is 2.01% (inactive). Take `CC1=C(/C=C/C(C)=C/C=C/C(C)=C/C(=O)Nc2ccc(O)cc2)C(C)(C)CCC1`: the Potency is 11.2 µM (active). As to `CCN1CCC[C@H]1CNC(=O)c1cc(S(N)(=O)=O)ccc1OC`, the “activity, negative = cell killing” value was 2.28% (inactive). Still for that read-out and setting: next, `N#C[C@H]1C[C@H]2C[C@@H]2N1C(=O)[C@@H](N)C12CC3CC(CC(O)(C3)C1)C2`: -3.57% (inactive). Consider `CC(C)OC(=O)C(C)(C)Oc1ccc(C(=O)c2ccc(Cl)cc2)cc1`, for which the “activity, negative = cell killing” value was -25.4% (inactive).

Consider `CN(C)CCC(c1ccccc1)c1ccccn1` (stereo not given), for which the “activity, negative = cell killing” value was -2.58% (inactive). Turning to `CCCNC(=O)NS(=O)(=O)c1ccc(Cl)cc1`, the “activity, negative = cell killing” value was -0.853% (inactive).

Take `NC[C@@H]1O[C@@H](O[C@H]2[C@@H](O)[C@H](O[C@@H]3[C@@H](O)[C@@H](N)C[C@H](N)[C@H]3O[C@H]3O[C@H](CN)[C@@H](O)[C@@H](O)[C@H]3N)O[C@H]2CO)[C@H](N)[C@@H](O)[C@@H]1O`: the “activity, negative = cell killing” value was -4.86% (inactive). The same measure, in the same setting: in the case of `Cc1cccc(C)c1OCC(C)N` (stereo not given) it was -20.5% (inactive); in that of `C[C@@H](O)[C@H]1C(=O)N2C(C(=O)O)=C(S[C@@H]3CN[C@H](C(=O)N(C)C)C3)[C@H](C)[C@H]12`, -13.1% (inactive). For `O=C(CCCCCCC(=O)Nc1ccccc1)NO`, the Potency is 10 µM (active) and 8.91 µM (active).

For `CC(=O)O[C@]1(C(C)=O)CC[C@H]2[C@@H]3C=C(Cl)C4=CC(=O)[C@@H]5C[C@@H]5[C@]4(C)[C@H]3CC[C@@]21C`, the “activity, negative = cell killing” value was -10.3% (inactive). Same read-out and setting: next, `CC(C)NCC(O)COc1cccc2[nH]ccc12` (stereo not given): -16.5% (inactive); `CC1(C)O[C@H]2C[C@@H]3[C@H]4CCC5=CC(=O)C=C[C@]5(C)[C@@]4(F)[C@@H](O)C[C@]3(C)[C@]2(C(=O)CO)O1`: -15% (inactive). As for `COc1ccccc1N1CCN(CCCNc2cc(=O)n(C)c(=O)n2C)CC1`, the Potency result is “inactive”.

`O=C(NCCN1CCOCC1)c1ccc(Cl)cc1`: the Potency result is “inactive”.

Turning to `O=C(O)CCc1nc(-c2ccccc2)c(-c2ccccc2)o1`, the “activity, negative = cell killing” value was -23.2% (inactive). In the case of `CCN(CC)CCNC(=O)c1ccc(N)cc1`, the “activity, negative = cell killing” value is 3.86% (inactive). Same read-out and setting: in the case of `NC(N)=Nc1nc(CSCC/C(N)=N/S(N)(=O)=O)cs1` it was -1.97% (inactive); in that of `C[N+](C)(C)CCCCCC[N+](C)(C)C`, -11.5% (inactive); in that of `CC(=O)Oc1cc2c(s1)CCN(C(C(=O)C1CC1)c1ccccc1F)C2` (stereo not given), 0.982% (inactive). As to `CC/C(=C(\c1ccccc1)c1ccc(OCCN(C)C)cc1)c1ccccc1`, the Potency is 25.1 µM (active). For the molecule `CC(=O)N[C@@H](CS)C(=O)O`, the “activity, negative = cell killing” value was -9.49% (inactive). For the molecule `CCN(CC)CCOC(=O)c1ccc(N)cc1`, the “activity, negative = cell killing” value was -8.76% [at 21.2 µM] (inactive).
